Results as given in PubChem BioAssay (EPA / NIEHS).
Activity calls are given as the source filed them. Rule for the calls: active = hit-call score of the fitted dose curve at least 0.9, where 1 is the maximum; inactive = score below 0.9.

Assays:
Conditions in all cases: mRNA level, 48 h; actives raise or lower the signal
[1] = read-out: Hypoxia-inducible factor 1-alpha (Homo sapiens) (UniProt Q16665); experiment: LTEA_HepaRG_HIF1A: Life Technologies and Expression Analysis (LTEA) Assay for Hypoxia-inducible factor 1 (HIF1A) Trancription factor using HepaRG (AID 2283503)
Outline: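 HepaRG, 48 h exposure, 8-pt half-log series from 100 uM, 0.5% DMSO vehicle, duplicates. Readout: HIF1A transcript by qRT-PCR (Fluidigm array), housekeeping-normalised. Bidirectional curve fit vs DMSO baseline.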

[2] = read-out: 3-Hydroxy-3-Methylglutaryl-CoA Synthase 2 (HMGCS2), HMGCS2 (gene 3158); experiment: LTEA_HepaRG_HMGCS2: Life Technologies and Expression Analysis (LTEA) Assay for 3-Hydroxy-3-Methylglutaryl-CoA Synthase 2 (HMGCS2) using HepaRG (AID 2283504)
Outline: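 HepaRG, plated 48 h then switched to serum-free induction media; cmpd 8-pt, max 100 uM, 1/2-log, 0.5% DMSO, n=2, 48 h. HMGCS2 mRNA by Fluidigm TaqMan qRT-PCR, ACTB/GAPDH/POLR2A norm; bidirectional fit vs DMSO.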

HGF (gene 3082) = experiment: LTEA_HepaRG_HGF: Life Technologies and Expression Analysis (LTEA) Assay for Hepatocyte Growth Facto (HGF) using HepaRG (AID 2283505)
Outline: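 Read-out is HGF transcript level by qRT-PCR, normalized to three housekeeping genes, fitted bidirectionally against 0.5% DMSO vehicle. Human HepaRG cells received test chemicals for 48 h at up to 100 uM.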

[3] = read-out: Insulin Like Growth Factor 1 (IGF1), IGF1 (gene 3479); experiment: LTEA_HepaRG_IGF1: Life Technologies and Expression Analysis (LTEA) Assay for Insulin Like Growth Factor 1 (IGF1) using HepaRG (AID 2283506)
Outline: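 Using human HepaRG liver cells, IGF1 transcript induction or suppression is measured 48 h after dosing across eight concentrations capped at 100 uM. Values derive from bidirectional concentration-response fitting with DMSO as baseline.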

[4] = read-out: Intercellular Adhesion Molecule 1 (ICAM1), ICAM1 (gene 3383); experiment: LTEA_HepaRG_ICAM1: Life Technologies and Expression Analysis (LTEA) Assay for Intercellular Adhesion Molecule 1 (ICAM1) using HepaRG (AID 2283507)
Outline: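 Readout is qRT-PCR mRNA level, normalized to three housekeeping genes and fitted bidirectionally against 0.5% DMSO vehicle. Human HepaRG cultures received compound for 48 h, top concentration 100 uM with half-log dilutions.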

[5] = read-out: Insulin-like growth factor-binding protein 1 (IGFBP1), IGFBP1 (gene 3484); experiment: LTEA_HepaRG_IGFBP1: Life Technologies and Expression Analysis (LTEA) Assay for Insulin-like growth factor-binding protein 1 (IGFBP1) using HepaRG (AID 2283508)
Outline: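 Thawed HepaRG cells are plated for 48 h, switched to serum-free induction medium, then dosed in duplicate for another 48 h (100 uM top, half-log steps). Lysates in RLT go to qRT-PCR, and gain or loss of signal is fitted relative to vehicle.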

[6] = read-out: Interleukin 6 (IL6), IL6 (gene 3569); experiment: LTEA_HepaRG_IL6: Life Technologies and Expression Analysis (LTEA) Assay for Interleukin 6 (IL6) using HepaRG (AID 2283509)
Outline: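 Differentiated human HepaRG cells, plated 48 h then switched to serum-free induction medium, were exposed in duplicate for 48 h to eight half-log concentrations up to 100 uM in 0.5% DMSO. IL6 mRNA measured by qRT-PCR, normalized to ACTB/GAPDH/POLR2A.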

[7] = read-out: Interleukin 6 Receptor (IL6R), IL6R (gene 3570); experiment: LTEA_HepaRG_IL6R: Life Technologies and Expression Analysis (LTEA) Assay for Interleukin 6 Receptor (IL6R) using HepaRG (AID 2283510);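 for AC50: TaqMan qRT-PCR signal normalized to ACTB GAPDH and POLR2A housekeeping genes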
Outline: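 Concentration-response in human liver HepaRG cells: eight concentrations from 100 uM downward by half-logs, 48 h exposure, 0.5% DMSO vehicle. IL6R mRNA change measured by qRT-PCR and fitted in both directions relative to vehicle.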

[8] = read-out: Potassium channel subfamily K member 1 (KCNK1), KCNK1 (gene 3775); experiment: LTEA_HepaRG_KCNK1: Life Technologies and Expression Analysis (LTEA) Assay for Potassium channel subfamily K member 1 (KCNK1) using HepaRG (AID 2283511)
Outline: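 Differentiated human HepaRG cells in serum-free induction medium were exposed in duplicate for 48 h to 8 half-log concentrations up to 100 uM in 0.5% DMSO. KCNK1 mRNA was measured by TaqMan qRT-PCR, normalized to ACTB, GAPDH and POLR2A, and fitted bidirectionally versus DMSO.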

[9] = read-out: Keratin 19 (KRT19), KRT19 (gene 3880); experiment: LTEA_HepaRG_KRT19: Life Technologies and Expression Analysis (LTEA) Assay for Keratin 19 (KRT19) using HepaRG (AID 2283512)
Outline: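 KRT19 transcript levels, measured by Fluidigm qRT-PCR against three housekeeping genes, are fitted for gain or loss of signal relative to DMSO. Human HepaRG cells receive test chemicals (top 100 uM, half-log steps, 0.5% DMSO) for 48 hours.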

[10] = read-out: JUN Transcription Factor, JUN (gene 3725); experiment: LTEA_HepaRG_JUN: Life Technologies and Expression Analysis (LTEA) Assay for JUN Transcription Factor using HepaRG (AID 2283513)
Outline: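 Human HepaRG liver cells receive test chemicals in 0.5% DMSO for 48 h across an eight-point range topping at 100 uM. Expression changes in JUN are scored in both directions against the DMSO vehicle.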

[11] = read-out: Lipase C (LIPC), LIPC (gene 3990); experiment: LTEA_HepaRG_LIPC: Life Technologies and Expression Analysis (LTEA) Assay for Lipase C (LIPC) using HepaRG (AID 2283514)
Outline: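 Differentiated human HepaRG cells in serum-free induction medium were exposed in duplicate for 48 h to eight concentrations (top 100 uM, half-log steps, 0.5% DMSO). LIPC mRNA was quantified by TaqMan qRT-PCR, normalized to ACTB, GAPDH and POLR2A, with bidirectional fitting versus DMSO.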

[12] = read-out: Lipoprotein lipase (LPL), LPL (gene 4023); experiment: LTEA_HepaRG_LPL: Life Technologies and Expression Analysis (LTEA) Assay for Lipoprotein lipase (LPL) using HepaRG (AID 2283515)
Outline: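 Differentiated human HepaRG cells in serum-free induction medium were exposed in duplicate for 48 h to eight half-log concentrations (top 100 uM) in 0.5% DMSO. LPL mRNA was quantified by TaqMan qRT-PCR, normalized to ACTB, GAPDH and POLR2A.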

[13] = read-out: MicroRNA 122 (MIR122), gene 406906; experiment: LTEA_HepaRG_MIR122: Life Technologies and Expression Analysis (LTEA) Assay for MicroRNA 122 (MIR122) using HepaRG (AID 2283516); note: the transcript read is the microRNA miR-122
Outline: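 HepaRG, 48 h exposure, 8-pt half-log from 100 uM, 0.5% DMSO; TaqMan qRT-PCR; bidirectional fit vs DMSO.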

[14] = read-out: matrix metalloproteinase-10 (MMP10), MMP10 (gene 4319); experiment: LTEA_HepaRG_MMP10: Life Technologies and Expression Analysis (LTEA) Assay for matrix metalloproteinase-10 (MMP10) using HepaRG (AID 2283517)
Outline: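 HepaRG, collagen I, ~100,000 cells/well; serum-free induction medium; 48 h exposure, duplicate, 8-pt half-log to 100 uM, 0.5% DMSO. Readout: TaqMan qRT-PCR, normalized to ACTB/GAPDH/POLR2A; bidirectional fit vs DMSO.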

MYC, MYC (gene 4609) = experiment: LTEA_HepaRG_MYC: Life Technologies and Expression Analysis (LTEA) Assay for MYC using HepaRG (AID 2283518)
Outline: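 HepaRG, ~100,000 cells/well, collagen I; 48 h plating; serum-free induction medium; 48 h dosing, duplicate, 100 uM top, half-log, 0.5% DMSO; total RNA → qRT-PCR MYC; gain/loss fit vs DMSO.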

[15] = read-out: matrix metalloproteinase-3 (MMP3), MMP3 (gene 4314); experiment: LTEA_HepaRG_MMP3: Life Technologies and Expression Analysis (LTEA) Assay for matrix metalloproteinase-3 (MMP3) using HepaRG (AID 2283519)
Outline: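 Differentiated human HepaRG cells, plated 48 h on collagen I, were exposed in duplicate for 48 h in serum-free induction medium to eight half-log concentrations up to 100 uM in 0.5% DMSO. MMP3 mRNA was quantified by TaqMan qRT-PCR, normalised to ACTB, GAPDH and POLR2A.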

[16] = read-out: Protein phosphatase 2A (PPP2R4), PTPA (gene 5524); experiment: LTEA_HepaRG_PPP2R4: Life Technologies and Expression Analysis (LTEA) Assay for Protein phosphatase 2A (PPP2R4) using HepaRG (AID 2283522)
Outline: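 Gene-expression endpoint in HepaRG hepatic cells: 48 h treatment across eight half-log concentrations up to 100 uM in 0.5% DMSO. PPP2R4 mRNA by qRT-PCR, normalized to three endogenous control genes.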

[17] = read-out: Nuclear factor NF-kappa-B p105 subunit (Homo sapiens) (UniProt P19838); experiment: LTEA_HepaRG_NFKB1: Life Technologies and Expression Analysis (LTEA) Assay for Nuclear Factor Kappa B Subunit 1 (NFKB1) using HepaRG (AID 2283521);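 note: TaqMan qRT-PCR transcript normalised to ACTB GAPDH and POLR2A housekeeping genes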
Outline: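 Differentiated human HepaRG cells were exposed for 48 h in serum-free induction medium to eight concentrations (top 100 uM, half-log steps, 0.5% DMSO), in duplicate. NFKB1 mRNA was measured by TaqMan qRT-PCR, normalized to ACTB/GAPDH/POLR2A, and fitted bidirectionally against DMSO.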

[18] = read-out: Paternally Expressed 10 (PEG10), PEG10 (gene 23089); experiment: LTEA_HepaRG_PEG10: Life Technologies and Expression Analysis (LTEA) Assay for Paternally Expressed 10 (PEG10) using HepaRG (AID 2283520);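 for AC50: PEG10 transcript by qRT-PCR normalised to ACTB GAPDH and POLR2A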
Outline: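 Chemicals tested on HepaRG cells for 48 h, highest concentration 100 uM. PEG10 expression assessed by qRT-PCR relative to DMSO control.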

Measured: AC50

Chain of Hypoxia-inducible factor 1-alpha (Homo sapiens) (Q16665 whole entry, looked up): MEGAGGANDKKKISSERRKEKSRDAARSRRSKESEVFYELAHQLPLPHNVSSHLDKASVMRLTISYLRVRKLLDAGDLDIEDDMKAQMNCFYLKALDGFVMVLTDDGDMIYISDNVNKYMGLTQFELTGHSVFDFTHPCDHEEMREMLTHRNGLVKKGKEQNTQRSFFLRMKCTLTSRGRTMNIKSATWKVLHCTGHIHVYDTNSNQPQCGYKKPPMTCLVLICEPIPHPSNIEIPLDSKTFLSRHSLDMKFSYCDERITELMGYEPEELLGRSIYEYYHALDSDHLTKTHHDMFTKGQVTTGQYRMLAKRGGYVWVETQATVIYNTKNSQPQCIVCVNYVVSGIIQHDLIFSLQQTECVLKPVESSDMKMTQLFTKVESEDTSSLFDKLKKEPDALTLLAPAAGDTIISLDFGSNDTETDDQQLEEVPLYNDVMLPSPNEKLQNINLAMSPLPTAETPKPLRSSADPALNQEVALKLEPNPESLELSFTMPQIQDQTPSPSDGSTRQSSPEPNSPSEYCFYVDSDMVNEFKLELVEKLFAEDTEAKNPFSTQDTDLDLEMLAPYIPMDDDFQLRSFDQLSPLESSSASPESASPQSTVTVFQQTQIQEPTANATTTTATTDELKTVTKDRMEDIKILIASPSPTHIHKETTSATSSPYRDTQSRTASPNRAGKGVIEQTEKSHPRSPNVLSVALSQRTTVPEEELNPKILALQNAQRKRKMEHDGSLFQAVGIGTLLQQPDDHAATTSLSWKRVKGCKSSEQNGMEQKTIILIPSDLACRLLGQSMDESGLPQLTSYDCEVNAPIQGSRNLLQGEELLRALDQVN
Chain of Nuclear factor NF-kappa-B p105 subunit (Homo sapiens) (P19838 whole entry, looked up): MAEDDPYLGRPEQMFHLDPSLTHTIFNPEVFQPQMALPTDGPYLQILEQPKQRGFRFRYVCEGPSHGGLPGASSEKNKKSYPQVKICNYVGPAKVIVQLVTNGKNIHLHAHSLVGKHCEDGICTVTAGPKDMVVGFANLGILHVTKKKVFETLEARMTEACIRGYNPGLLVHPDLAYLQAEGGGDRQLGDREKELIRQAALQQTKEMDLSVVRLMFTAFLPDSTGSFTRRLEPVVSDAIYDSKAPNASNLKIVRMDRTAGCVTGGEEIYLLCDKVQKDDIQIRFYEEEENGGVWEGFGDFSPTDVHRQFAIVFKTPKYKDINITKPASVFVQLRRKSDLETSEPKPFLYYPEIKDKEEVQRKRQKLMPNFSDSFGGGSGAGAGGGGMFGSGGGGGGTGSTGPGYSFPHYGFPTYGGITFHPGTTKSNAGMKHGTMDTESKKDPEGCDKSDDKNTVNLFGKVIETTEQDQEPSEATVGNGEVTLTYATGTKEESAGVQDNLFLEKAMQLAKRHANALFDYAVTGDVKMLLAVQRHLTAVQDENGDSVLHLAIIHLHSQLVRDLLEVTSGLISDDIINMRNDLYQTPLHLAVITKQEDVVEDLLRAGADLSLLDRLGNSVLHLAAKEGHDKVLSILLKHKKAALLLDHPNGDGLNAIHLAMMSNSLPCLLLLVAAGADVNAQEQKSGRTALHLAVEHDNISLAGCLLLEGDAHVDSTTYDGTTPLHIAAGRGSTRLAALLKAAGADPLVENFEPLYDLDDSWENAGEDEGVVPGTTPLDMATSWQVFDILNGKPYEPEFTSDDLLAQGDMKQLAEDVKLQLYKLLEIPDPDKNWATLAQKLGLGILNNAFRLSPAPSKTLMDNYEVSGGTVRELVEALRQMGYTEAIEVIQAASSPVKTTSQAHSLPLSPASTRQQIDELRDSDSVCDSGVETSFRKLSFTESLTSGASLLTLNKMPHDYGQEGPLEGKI

C#CCC1=C(C)C(OC(=O)C2C(C=C(C)C)C2(C)C)CC1=O (configuration not stated)
active: [3] 71 µM | [15] 81.9 µM
not listed: [17] | [18]
inactive: all other assays above

C[N+]1(C)CCCCC1
not listed: [18]
inactive: all other assays above

CC1=NNC(=O)N(/N=C/c2cccnc2)C1
not listed: [14]
inactive: all other assays above

CN(C)NC(=O)CCC(=O)O
not listed: [14]
inactive: all other assays above

CCCCOC(=O)[C@@H](C)Oc1ccc(Oc2ccc(C#N)cc2F)cc1
active: [2] 25.8 µM | [12] 40.4 µM
inactive: all other assays above

CCOP(=S)(OCC)Oc1cc(C)nc(C(C)C)n1
active: [3] 27.3 µM
not listed: [5] | [18]
inactive: all other assays above

S=C1NCCN1
inactive: all assays above

CCCCSP(=O)(SCCCC)SCCCC
active: [2] 50 µM | [3] 65.7 µM | [5] 64.2 µM | [9] 1.7 µM | [11] 83.6 µM | [12] 68.5 µM
not listed: [14] | [17] | [18]
inactive: all other assays above

CCc1cccc(CC)c1N(COC)C(=O)CCl
active: [5] 32.1 µM
not listed: [14] | [18]
inactive: all other assays above

CC[C@H](C)[C@H]1O[C@]2(C=C[C@@H]1C)C[C@@H]1C[C@@H](C/C=C(\C)[C@@H](O[C@H]3C[C@H](OC)[C@@H](O[C@H]4C[C@H](OC)[C@@H](NC)[C@H](C)O4)[C@H](C)O3)[C@@H](C)/C=C/C=C3\CO[C@@H]4[C@H](O)C(C)=C[C@@H](C(=O)O1)[C@]34O)O2
active: [1] 74.3 µM | [2] 12.5 µM | [3] 27.7 µM | [4] 28.9 µM | [6] 21.3 µM | [7] 22.6 µM | [8] 22.5 µM | [10] 26.5 µM | [12] 12.1 µM | [13] 55.6 µM | [14] 29.4 µM | MYC, MYC (gene 4609) 32 µM | [15] 92.9 µM | [18] 13.3 µM | [16] 33.3 µM
inactive: HGF (gene 3082) | [9] | [11]

CCc1cnc(C2=NC(C)(C(C)C)C(=O)N2)c(C(=O)O)c1 (configuration not stated)
not listed: [17] | [18]
inactive: all other assays above

FC(F)C(F)(F)OCC(Cn1cncn1)c1ccc(Cl)cc1Cl (configuration not stated)
active: [1] 76.4 µM | [2] 39.5 µM | HGF (gene 3082) 87.2 µM | [3] 33.4 µM | [4] 31.9 µM | [5] 31.4 µM | [6] 78.5 µM | [8] 66.8 µM | [11] 49.8 µM | [12] 31.3 µM | [13] 59.2 µM | [14] 49.8 µM | MYC, MYC (gene 4609) 37.3 µM | [15] 66.9 µM | [16] 90.4 µM
inactive: [7] | [9] | [10] | [18] | [17]

CCCOCC(=Nc1ccc(Cl)cc1C(F)(F)F)n1ccnc1
active: [1] 87.3 µM | [2] 53.2 µM | [3] 12.1 µM | [4] 88.2 µM | [6] 85.7 µM | [7] 66.4 µM | [9] 12 µM | [10] 73.1 µM | [11] 15.8 µM | [12] 12.8 µM | [13] 17.1 µM | [14] 78.7 µM | MYC, MYC (gene 4609) 50 µM | [15] 84.3 µM | [16] 80.7 µM
inactive: HGF (gene 3082) | [8] | [17]
